Each compound was assayed against AMP-activated protein kinase, AMPK (Homo sapiens) (UniProt P54646+O43741+P54619+Q9UGJ0+Q9Y478+Q13131+Q9UGI9) (assay: AMP-dependent Kinase enzyme assay. An in vitro enzyme assay that detects ADP turnover that is directly proportional to AMPK activity. This uses naive AMPK that is activated during the assay with MK-8722). Conditions: 30 µM.
Format: functional
Design: scale not given: direction of the effect not stated beside the values

| Structure (SMILES) | Percent Effect |
| --- | --- |
| COC(=O)Cn1c(C)cc(=O)c2cc(F)ccc21 | 1.38% |
| CNC(=O)C1Cc2ccccc2CN1C(=O)CC(C)C (stereo not given) | -7.28% |
| CC(CN1CCOC1=O)NC(=O)c1cccc(C#N)c1 (stereo not given) | 11.8% |
| COCCC(=O)N1CCCC(CCC(=O)NCc2ccccc2F)C1 (stereo not given) | 8.91% |
| CN(CCc1ccccn1)CCc1nccs1 | 0.423% |
| Cc1cc(C)c(C#N)c(NCCn2cnnc2C(C)C)n1 | 2.2% |
| CCOCCCNCc1cc(O)c2cc(C)ccc2n1 | -9.04% |
| O=C(O)c1ccn(-c2ccccc2NC(=O)c2ccccc2Cl)n1 | 5.51% |
| COc1ccccc1C(NC(=O)CN(C)C(C)C)c1noc(C)n1 (stereo not given) | -4.19% |
| CCN(CC)S(=O)(=O)c1ccc(NC(=O)C(C)(C)C)cc1 | 3.46% |
| O=C(c1nc(=O)[nH]c2ccccc12)N1CCCC(CC2CC2)(C(=O)O)C1 (stereo not given) | -0.821% |
| Cc1ccc(CNC(=O)c2ccc(=O)n(C)n2)c(OC2CCCC2)c1 | 12.3% |
| CC(c1ccon1)N(C)S(=O)(=O)NCc1ccccc1 (stereo not given) | 2.51% |
| Cc1cccc(N2CCN(C(=O)CNCCn3cccn3)CC2)c1 | -3.32% |
| CC(=O)Nn1ccc2c(nnc3c(-c4ccc(F)cc4)cnn32)c1=O | 10.3% |
| CCC1CCCCN1C(=O)Cn1cnc(C#N)n1 (stereo not given) | -0.907% |
| Cc1cc(C)c(CNc2cnn(CC(O)CN(C)C)c2)c(C)c1 (stereo not given) | -45.6% |
| Cc1ccc(OCc2occc2C(=O)N2CCOC(C(=O)O)C2)cc1 (stereo not given) | 2.93% |
| CC(C)c1nnc2n1CCN(Cc1cc(Cl)c3c(c1)OCCO3)C2 | 11.8% |
| Cc1cn[nH]c1C1COCCN1Cc1c[nH]cn1 (stereo not given) | 8.68% |

| Structure (SMILES) | Percent Effect |
| --- | --- |
| CCCc1cc(C(=O)NC(COC)c2ccnn2C)no1 (stereo not given) | -16.8% |
| Cc1cc(CNC2(CO)CCOCC2)ccc1Br | 5.13% |
| c1ccc(C2CN(C3CC3)CC3(CCN(Cc4ncc[nH]4)CC3)C2)cc1 (stereo not given) | 6.22% |
| NC(=O)CN(Cc1ncc(-c2ccccc2)o1)C1CCCC1 | -1.01% |
| N#Cc1c(N)nc2c(c1-c1c[nH]nc1C1CCCCC1)COCC2 | 42.5% |
| NC(=O)CC1CCCN(c2cncc(SCc3ccccc3)n2)C1 (stereo not given) | 25.3% |
| CCc1nc2n(n1)CC(NCc1nc3ccccc3nc1C)CC2 (stereo not given) | -2.35% |
| Nc1cc(-c2c[nH]nc2C2CCN(C(=O)C3CCCC3)C2)ccn1 (stereo not given) | -6.9% |
| CCCc1nc(C)cc(N2Cc3cnn(CCO)c3C2)n1 | 5.18% |
| COc1cc(COCC2CCN(Cc3cccnc3)CC2)cc(OC)c1 | 1.38% |
| O=C(C1CCOC1)N1CCN(CC(F)(F)F)c2ccccc21 (stereo not given) | 11.6% |
| CCOc1ccc(CN(C)C(=O)c2nc(N3CCCC3)ncc2Cl)cc1 | -1.93% |
| CN(CCc1ccncc1)Cc1c(C2CCCC2)[nH]c2ncccc12 | 9.38% |
| COc1ccc(F)cc1CN(CC(N)=O)C(C)C | -8.18% |
| CCc1ccc2nc(-c3cnn(C)c3)cc(C(=O)N3CCOCC3)c2c1 | 8.54% |
| Cn1cc(S(=O)(=O)Nc2ccc3[nH]c(C4CCC4)nc3c2)cn1 | -6.7% |
| CC(=O)N1CC(c2ccnc(Nc3nccs3)n2)C1 | 1.83% |
| N#Cc1cccnc1Nc1ccc(N2CCC(C(N)=O)CC2)cc1 | 19% |
| CCNC(=O)C1CCN(Cc2ccccc2OCC(F)(F)F)CC1 | -3.27% |
| COc1ccc(N2CCN(Cc3nc(CSC)no3)C(C)C2=O)cc1 (stereo not given) | 4.28% |

Source: ChEMBL document CHEMBL3988442, “University of Dundee, Small-Polar-MMV Screening Library” (2021)
